Structures are written as SMILES. Values joined by “and” are separate entries in the source; they are usually repeats but may differ in a detail not shown here. Identical values can stand only once. Values without a mark were called inactive. Inconclusive results are not listed. Active and inactive are the calls of the source. Unless noted, no rule for the calls is given here.

Experiment [1] has as its target Single-stranded DNA-binding protein (Escherichia coli (strain K12)) (UniProt P0AGE0). Kind of experiment: E. coli SSB displacement from DNA, counter-screen for HCV NS3 helicase inhibitor project, biochemical, fluorescence polarization, NIH Clinical Collection (AID 743271; in the data active = inhibition above about 28%). The note with it: active compounds read high, concentration not given here. (In general: Counterscreens check selectivity or assay interference.)

Experiment [2] is described as follows: fluorescence interference in NS3h assay format, artefact control for HCV NS3 helicase inhibitor project, biochemical, NIH Clinical Collection (AID 743272).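 Also: HCV NS3 helicase with a Cy5 labelled single stranded DNA probe.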 The following applies: fluorescence interference counterscreen, active compounds read low.
A short description of experiment [3]: modulation of C. elegans fzo-1 (AID 1259413).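 Also: fzo-1 mutant C. elegans worms in liquid wells.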 The note with it: C. elegans fzo-1 modulator screen, mean read-out; active compounds read high.
The subject of the next experiment is F380Y. Kind of experiment: modulators of BK channel variants, profiling panel, selectivity assay, cell-based, U2OS BacMam, thallium flux, beta subunits (AID 1259406;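 active = thallium flux through the channel raised or lowered by more than 3 SD from vehicle-only wells, actives on both sides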;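 also: initial slope of Thallos dye fluorescence rise after thallium is added; log ratio against the mean of 0.3% DMSO vehicle wells on the same plate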). The following applies: at 30 µM.
In another experiment the test system is F380Y/beta1. Described as above. The note with it: at 30 µM.
In a further experiment the test system is F380Y/beta2Delta. The description is as above. The note with it: at 30 µM.
The subject of another experiment is F380Y/beta4. The description is as above. The note with it: at 30 µM.
In experiment [4] the target is Calcium-activated potassium channel subunit alpha-1 (Homo sapiens) + Leucine-rich repeat-containing protein 26 (Homo sapiens) (UniProt Q12791+Q2I0M4). The experiment is described as above. The note with it: F380Y/Slo1WT/gamma1, at 30 µM.
A further experiment relates to R275C. The experiment is described as above. The note with it: at 30 µM.
A further experiment concerns R275C/beta1. The experiment is described as above. The following applies: at 30 µM.
A further experiment relates to R275C/beta2Delta. Described as above. The note with it: at 30 µM.
The test system of the next experiment is R275C/beta4. The description is as above. The following applies: at 30 µM.
For another experiment, the system named is R275C/Slo1WT/beta2. The experiment is described as above. The note with it: at 30 µM.
Experiment [5] can be described thus: growth inhibition of DIPG glioma cells, dose response, cell-based, SU-DIPG-XIII, MIPE4.0, CellTiter-Glo, qHTS (AID 1347061; cut-off not given, nearly all actives have AC50 up to about 37 µM;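 also: cells exposed to compound for 48 hours before readout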). The following applies: SU-DIPG-XIII viability, CellTiter-Glo ATP luminescence.
A short description of experiment [6]: growth inhibition of DIPG glioma cells, dose response, cell-based, SU-DIPG-IV, MIPE4.0, CellTiter-Glo, qHTS (AID 1347063; cut-off not given, nearly all actives have AC50 up to about 30 µM;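 also: compound exposure lasted 48 hours before the viability readout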). The following applies: SU-DIPG-IV viability, CellTiter-Glo ATP luminescence. A general note: ATP-based viability assays read luminescence as a measure of living cells.
Experiment [7] is described as follows: circadian clock period modulators, cell-based, LOPAC library, luminescence reporter (AID 2774).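 Also: values are relative to mean of DMSO wells on each plate.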 The note with it: circadian reporter cells, at 7 µM, actives lie on both sides.
For experiment [8], the system named is Hepatitis C virus NS3 helicase. Kind of experiment: HCV NS3 helicase inhibitors, primary screen, biochemical, fluorescence polarization, LOPAC1280 library (AID 687035; in the data active = inhibition above about 37%). The note with it: Purified HCV NS3 helicase, Cy5-dT15 ssDNA binding fluorescence polarization; active compounds read high; concentration not given here. On the technique in general: In fluorescence polarisation assays a small probe gives low polarisation when free and higher when bound to something large.

Experiment [9] can be described thus: Cy5 fluorescence quenching or enhancement artefacts, artefact control for HCV NS3 helicase inhibitor project, biochemical, LOPAC1280 (AID 687037). The note with it: Cy5-DNA-NS3h complex fluorescence interference counterscreen.
A short description of experiment [10]: phospholipid biosynthesis inhibitors in animal cells, primary screen, cell-based, LOPAC library, screen 4 (AID 1347384). The note with it: phospholipid biosynthesis inhibition screen, at 10 µM.
Experiment [11] is described as follows: growth inhibition of DIPG glioma cells, dose response, cell-based, JHH-DIPG-1, MIPE4.0, CellTiter-Glo, qHTS (AID 1347062; cut-off not given, nearly all actives have AC50 up to about 27 µM;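 as to AC50: cells exposed to compound for two days before readout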). The note with it: JHH-DIPG-1 viability, CellTiter-Glo ATP luminescence.

Calcium-activated potassium channel subunit alpha-1 (Homo sapiens) + Leucine-rich repeat-containing protein 26 (Homo sapiens), sequence (Q2I0M4 whole entry, looked up, one chain of several): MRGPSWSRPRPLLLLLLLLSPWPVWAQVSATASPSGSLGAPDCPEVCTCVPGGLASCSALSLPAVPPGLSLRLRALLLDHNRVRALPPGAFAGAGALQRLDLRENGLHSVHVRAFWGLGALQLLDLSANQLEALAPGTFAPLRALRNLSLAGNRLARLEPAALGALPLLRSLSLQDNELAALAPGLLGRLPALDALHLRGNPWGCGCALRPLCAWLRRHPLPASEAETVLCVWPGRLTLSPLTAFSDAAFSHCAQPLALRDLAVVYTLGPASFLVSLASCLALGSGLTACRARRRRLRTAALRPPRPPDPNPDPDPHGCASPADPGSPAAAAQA

Turning to `COc1ccc(-c2oc3c(CC=C(C)C)c(O[C@@H]4O[C@H](CO)[C@@H](O)[C@H](O)[C@H]4O)cc(O)c3c(=O)c2O[C@@H]2O[C@@H](C)[C@H](O)[C@@H](O)[C@H]2O)cc1`, the inhibition – broadly, the drop in the measured response relative to a control, in per cent – in experiment [1] was -2.41%. Also, the fluorescence ratio in experiment [2] was 0.98. The mean signal in experiment [3] is 233. For the same compound, the log fold change Tl+ flux in the experiment on F380Y was 0.00269; in the experiment with F380Y/beta1 it was 0.00909; in the experiment with F380Y/beta2Delta it was -0.0493; with F380Y/beta4, -0.0291; in experiment [4] it was -0.0341; with R275C, -0.04. The log fold change Tl+ flux with R275C/beta1 is 0.009; in the experiment with R275C/beta2Delta it was -0.0522; in the experiment on R275C/beta4, -0.0348; in the experiment with R275C/Slo1WT/beta2, 0.0155.
Consider `CCCCCCCCCCCC1=C(O)C(=O)C=C(O)C1=O`, for which, in experiment [5], the outcome was inactive. Further, the AC50 – broadly, the concentration giving half of the maximal activity seen – in experiment [6] was 52.6 nM (active).
`O=C(O)c1cccnc1C(=O)O`: in [7], the period change is -0.235 h. Also, the inhibition in experiment [8] is -2%. For the same compound, the fluorescence ratio (interference) in experiment [9] is 1. Moreover, the result in [10] was inactive.
As to `O=c1cc(-c2ccc(O)cc2)oc2cc(O)cc(O)c12`, in experiment [7], the period change is 0.02 h. In addition, the inhibition in [8] was -1%. Also, the fluorescence ratio (interference) in experiment [9] is 1. The AC50 in [11] is 2350 nM (active); in [6], 2960 nM (active). Moreover, in experiment [10], the outcome was inactive.
As to `CN1C[C@H](C(=O)N[C@]2(C)O[C@@]3(O)[C@@H]4CCCN4C(=O)[C@H](Cc4ccccc4)N3C2=O)C[C@@H]2c3cccc4[nH]cc(c34)C[C@H]21`, the period change in experiment [7] is 0.225 h. The inhibition in experiment [8] was -3%. The fluorescence ratio (interference) in [9] was 1. For the same compound, the call in experiment [10] was inactive.
`CCCCOc1cc(CC2CNC(=O)N2)ccc1OC` (stereo not given): the period change in [7] is 0.115 h. Further, in [8], the inhibition is -2%. The fluorescence ratio (interference) in experiment [9] was 1. Also, in experiment [10], the compound was called inactive.
Take `COc1cc(CNC(=O)CCCC/C=C/C(C)C)ccc1O`: the outcome in experiment [5], in experiment [11] and in [6] was inactive.
With `CC/C(=C(\c1ccccc1)c1ccc(OCCN(C)C)cc1)c1ccccc1`, the period change in experiment [7] was 0.115 h. In experiment [8], the inhibition was -5% and -2%. Further, the fluorescence ratio (interference) in experiment [9] is 1 and 0.9. Besides, in experiment [6], the AC50 was 26400 nM (active). Further, in [10], the compound was called inactive.
Consider `NCCc1cnc[nH]1`, for which the period change in [7] was 0.14 h. For the same compound, the inhibition in experiment [8] was -3%. For the same compound, in experiment [9], the fluorescence ratio (interference) is 1. The compound was classed as inactive in [5], in experiment [11] and in experiment [10].
`O=c1cc(-c2ccccc2)oc2cc(O)c(O)c(O)c12`: the call in [5] and in [6] was inactive.
In the case of `COc1cc(/C=C/C(=O)O)ccc1O`, the compound was classed as inactive in experiment [5], in [11] and in experiment [6].
With `O=C(O)/C=C/c1ccc(O)c(O)c1`, the period change in experiment [7] was 0.055 h. In addition, the inhibition in experiment [8] is 0%. Further, the fluorescence ratio (interference) in [9] was 1. Further, in [6], the half-maximal activity concentration (AC50) is 20900 nM (active). Besides, the call in [10] was inactive.
For `CC[C@H]1OC(=O)[C@H](C)[C@@H](O[C@H]2C[C@@](C)(OC)[C@@H](O)[C@H](C)O2)[C@H](C)[C@@H](O[C@@H]2O[C@H](C)C[C@H](N(C)C)[C@H]2O)[C@](C)(O)C[C@@H](C)/C(=N\OCOCCOC)[C@H](C)[C@@H](O)[C@]1(C)O`, the outcome in [5], in experiment [11] and in experiment [6] was inactive.
With `COc1ccc(C(C)=O)c(O)c1`, the half-maximal activity concentration (AC50) in [5] was 13.2 nM (active).
On to `COc1ccc(-c2coc3cc(O)ccc3c2=O)cc1`, for which the call in [5], in experiment [11] and in [6] was inactive.
Take `O=C(CCc1ccc(O)cc1)c1c(O)cc(O)cc1O`: the period change in experiment [7] is 0.135 h. Besides, the inhibition in [8] was -4%. Also, the fluorescence ratio (interference) in experiment [9] is 1. In addition, the outcome in experiment [11] and in [10] was inactive.
With `O=C(/C=C/c1ccc(O)cc1)c1ccc(O)cc1O`, the period change in experiment [7] is 0.18 h. The inhibition in experiment [8] was 0%. Further, the fluorescence ratio (interference) in [9] was 0.9. The call in experiment [10] was inactive.
In the case of `O=C(CCc1ccc(O)cc1)c1c(O)cc(O)cc1O[C@@H]1O[C@H](CO)[C@@H](O)[C@H](O)[C@H]1O`, the result in experiment [5], in [11] and in experiment [6] was inactive.
Take `c1coc(CNc2ncnc3nc[nH]c23)c1`: the call in experiment [5], in [11] and in [6] was inactive.
Take `CN1C2CCC1CC(OC(=O)C(CO)c1ccccc1)C2` (stereo not given): the period change in [7] was 0.005 h and 0.075 h. Moreover, in experiment [8], the inhibition is 0% and -1%. For the same compound, in experiment [9], the fluorescence ratio (interference) is 0.9 and 1.1. The compound was classed as inactive in experiment [5], in [11] and in experiment [10].
Take `NC[C@H]1O[C@H](O[C@H]2[C@H](O)[C@@H](O[C@H]3O[C@H](CO)[C@@H](O)[C@H](N)[C@H]3O)[C@H](N)C[C@@H]2N)[C@H](N)C[C@@H]1O`: the compound was classed as inactive in [5], in [11] and in experiment [6].
In the case of `OCC(O)C(O)C(O)CO` (stereo not given), the outcome in experiment [5], in experiment [11] and in [6] was inactive.
For `OCc1ccccc1O[C@@H]1O[C@H](CO)[C@@H](O)[C@H](O)[C@H]1O`, the compound was classed as inactive in [5], in [11] and in [6].
As for `O=c1cc(-c2ccccc2)oc2cc(O)cc(O)c12`, the compound was classed as inactive in [5], in experiment [11] and in experiment [6].
For `Cc1cc(O)c2c(c1)C(=O)c1cc(O)cc(O)c1C2=O`, in experiment [7], the period change is 0.05 h. Also, the inhibition in [8] was 0%. In experiment [9], the fluorescence ratio (interference) was 1. Further, the call in experiment [5], in [11] and in experiment [10] was inactive.
`COc1cc(O)c2c(c1)C(=O)c1cc(C)cc(O)c1C2=O`: the call in experiment [5] and in experiment [11] was inactive.
Take `COc1ccc(-c2coc3cc(O)cc(O)c3c2=O)cc1`: the compound was classed as inactive in experiment [11].
`C1CCc2nnnn2CC1`: in [7], the period change is -0.075 h. Also, in experiment [8], the inhibition was -2%. Also, in experiment [9], the fluorescence ratio (interference) is 1. Further, the outcome in experiment [10] was inactive.
`Cc1cc(O)c2c(c1)C(=O)c1cccc(O)c1C2=O`: the compound was called inactive in [5] and in experiment [6].
For `C[N+](C)(C)CCO`, the period change in experiment [7] was -0.015 h. The inhibition in experiment [8] was -3%. The fluorescence ratio (interference) in [9] was 1. The outcome in experiment [10] was inactive.
For the compound `O=C(/C=C/c1ccc(O)c(O)c1)OCCc1ccccc1`, the period change in experiment [7] was 0.335 h. In addition, in [8], the inhibition was -2%. Further, the fluorescence ratio (interference) in [9] is 1. In addition, in experiment [10], the outcome was inactive.

Source of the values: PubChem BioAssay.
